Laboratory results from the supplement of paper PMC12067093, “Discovery and optimisation of a covalent ligand for TRIM25 and its application to targeted protein ubiquitination” (Chemical Science, 2025).
About 21,000 targets were measured; listed, in parts, are those with the largest changes and a random draw of the rest.

Legend:
[1] = molecular target: SARS_P49591_431_VEFVHMLNATMCATTR (UniProt P49591); test: probe-labelled cysteine peptide fold change vs DMSO (competition) (log2 fold change); higher = less target engagement (more negative = stronger competition); details: THP-1, incubation time: 4 h
Chain of UniProt P49591 (P49591 whole entry, looked up): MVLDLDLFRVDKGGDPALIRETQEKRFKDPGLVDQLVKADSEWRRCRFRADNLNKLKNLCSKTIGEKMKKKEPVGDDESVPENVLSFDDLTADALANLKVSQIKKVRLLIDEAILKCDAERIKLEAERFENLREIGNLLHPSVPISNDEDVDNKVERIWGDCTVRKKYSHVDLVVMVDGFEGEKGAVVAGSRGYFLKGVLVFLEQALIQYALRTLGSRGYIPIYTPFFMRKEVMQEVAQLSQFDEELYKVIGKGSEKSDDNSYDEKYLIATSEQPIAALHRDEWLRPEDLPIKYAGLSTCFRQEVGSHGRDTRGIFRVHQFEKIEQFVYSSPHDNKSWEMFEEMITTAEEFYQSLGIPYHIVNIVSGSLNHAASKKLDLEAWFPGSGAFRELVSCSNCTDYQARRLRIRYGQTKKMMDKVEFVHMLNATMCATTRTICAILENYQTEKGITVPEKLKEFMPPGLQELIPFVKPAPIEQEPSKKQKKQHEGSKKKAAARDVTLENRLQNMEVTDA

[2] = molecular target: SLFN11_Q7Z7L1_842_VVQLSDACDMLGDHIVLDSVRR (UniProt Q7Z7L1); test: as above; details: THP-1, incubation time: 4 h
Chain of UniProt Q7Z7L1 (Q7Z7L1 whole entry, looked up): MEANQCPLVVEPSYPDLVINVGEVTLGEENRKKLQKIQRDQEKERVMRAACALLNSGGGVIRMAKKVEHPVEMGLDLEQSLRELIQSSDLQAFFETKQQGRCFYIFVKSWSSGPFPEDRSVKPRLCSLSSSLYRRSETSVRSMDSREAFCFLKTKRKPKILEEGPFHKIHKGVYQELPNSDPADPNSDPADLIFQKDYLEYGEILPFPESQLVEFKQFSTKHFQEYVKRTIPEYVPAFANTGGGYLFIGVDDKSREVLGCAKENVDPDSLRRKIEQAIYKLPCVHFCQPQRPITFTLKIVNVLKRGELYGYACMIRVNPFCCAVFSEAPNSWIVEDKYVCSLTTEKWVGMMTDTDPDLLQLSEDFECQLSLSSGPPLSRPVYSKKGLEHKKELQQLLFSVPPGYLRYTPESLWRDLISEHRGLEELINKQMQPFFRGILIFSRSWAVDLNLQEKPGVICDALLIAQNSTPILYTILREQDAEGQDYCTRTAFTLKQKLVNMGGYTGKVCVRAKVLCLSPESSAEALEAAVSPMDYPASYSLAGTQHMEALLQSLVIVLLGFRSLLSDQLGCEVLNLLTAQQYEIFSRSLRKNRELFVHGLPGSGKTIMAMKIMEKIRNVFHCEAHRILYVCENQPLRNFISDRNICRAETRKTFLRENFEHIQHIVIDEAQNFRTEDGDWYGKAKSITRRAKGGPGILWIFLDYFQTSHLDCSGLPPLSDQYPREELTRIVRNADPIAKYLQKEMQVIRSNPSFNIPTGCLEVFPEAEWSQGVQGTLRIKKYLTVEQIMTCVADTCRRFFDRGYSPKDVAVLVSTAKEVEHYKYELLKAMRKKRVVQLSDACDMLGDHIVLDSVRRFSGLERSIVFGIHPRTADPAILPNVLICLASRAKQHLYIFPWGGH
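Note: competitive chemoproteomic profiling in live THP-1 cells with an iodoacetamide desthiobiotin (IA-DTB) probe, comparing probe-labelled peptide intensities in compound-treated cells against DMSO-treated controls.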

SMILES: CC1Cc2ccccc2N1C(=O)C1CCCN(C(=O)CCl)C1 (mixture of isomers) [TRIM25 ligand 11 (diastereomer mixture)]
- probe-labelled cysteine peptide fold change ([1]; 10 µM): 0.102
- probe-labelled cysteine peptide fold change ([1]; 50 µM): 0.113
- probe-labelled cysteine peptide fold change ([2]; 10 µM): 0.174
- probe-labelled cysteine peptide fold change ([2]; 50 µM): 0.0323
